Records with an inconclusive call do not appear. A call without a number means that no potency is given here. Activity calls are given as the source filed them. Unless noted, the call rests on the fitted dose curve; in most records, active means well fitted curve in either direction with a large enough effect (not every such curve was filed as active); inconclusive means small, poorly fitted or top-dose-only effect, or another doubt; inactive means flat fitted curve, though single readings scatter. Where only a bound is given, the exact number is not on record here.

Chain of Lysosomal acid glucosylceramidase (Homo sapiens) (P04062 whole entry, looked up): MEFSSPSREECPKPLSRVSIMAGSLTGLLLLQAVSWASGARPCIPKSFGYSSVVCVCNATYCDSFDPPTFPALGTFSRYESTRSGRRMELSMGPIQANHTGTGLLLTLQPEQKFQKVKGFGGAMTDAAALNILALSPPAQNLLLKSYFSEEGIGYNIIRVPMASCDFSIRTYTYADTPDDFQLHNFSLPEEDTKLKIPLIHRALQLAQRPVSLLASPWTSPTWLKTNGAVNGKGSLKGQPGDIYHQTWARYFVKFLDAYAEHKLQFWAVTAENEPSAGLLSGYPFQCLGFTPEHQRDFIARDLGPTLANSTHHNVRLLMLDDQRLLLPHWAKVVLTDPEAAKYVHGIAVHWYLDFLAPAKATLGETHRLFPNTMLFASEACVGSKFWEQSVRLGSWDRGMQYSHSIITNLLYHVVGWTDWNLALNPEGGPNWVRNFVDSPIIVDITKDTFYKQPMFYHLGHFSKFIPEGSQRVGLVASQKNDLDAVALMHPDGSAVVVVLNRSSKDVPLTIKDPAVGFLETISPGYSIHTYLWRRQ

The first test concerns the target Lysosomal acid glucosylceramidase (Homo sapiens) (UniProt P04062). Nature of the test: Glucocerebrosidase-p2 (AID 348; in the data active means potency below about 10 µM; further: potency means the concentration at half of the fitted maximal effect). Particulars: purified GBA, blue fluorogenic substrate, 40 min. The essentials: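 Normal human glucocerebrosidase (0.2 nM) with blue fluorogenic substrate (80 uM final) in citrate/phosphate pH 5.9 with 10mM sodium taurocholate, 0.01% tween-20; 40 min RT, NaOH/glycine stop; fluorescence Ex 365/Em 440; AC50 from a titration from 0.6 nM upwards.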
Consider `Nc1ccc(S(=O)(=O)Nc2cnc3ccccc3n2)cc1`, for which the Potency is > 11.4 µM (inactive). Take `O=C(O)CCc1nc2ccccc2[nH]1`: the Potency is > 11.4 µM (inactive). For `CCc1oc2ccccc2c1C(=O)c1cc(Br)c(O)c(Br)c1`, the Potency is > 11.4 µM (inactive).

Tested on in another test: not listed separately
The test can be described thus: AP1 Signaling Pathway (AID 357). Conditions: ME-180 (cervical carcinoma) AP-1-bla reporter, EGF-induced, beta-lactamase ratio, 5 h; series mostly up to 17.2 µM. The essentials: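 AP-1-bla ME-180 cells with beta-lactamase reporter under AP-1 response element, stimulated with EC50 EGF; compounds titrated, 5 hours at 37 degrees Celsius. CCF4 read at 460/530 nm ratio; positive and negative modulators judged by AC50.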
For `CCCCNc1ccc(C(=O)OCCOCCOCCOCCOCCOCCOCCOCCOCCOC)cc1`, the result was inactive. Consider `CN1CCC(OC(c2ccccc2)c2ccccc2)CC1`, for which the result was inactive.

Turning to `O=C(CCCN1CC=C(n2c(=O)[nH]c3ccccc32)CC1)c1ccc(F)cc1`, the result was inactive. `COc1cc(N)c(Cl)cc1C(=O)NC1CCN(Cc2ccccc2)CC1`: the outcome was inactive.

`CCCN(CCC)S(=O)(=O)c1ccc(C(=O)O)cc1`: the result was inactive. Turning to `CCCCCCCCNC(C)C(O)c1ccc(SC(C)C)cc1` (stereo unspecified), the outcome was inactive. As for `NS(=O)(=O)c1cc(C(=O)O)cc(N2CCCC2)c1Oc1ccccc1`, the outcome was inactive. Regarding `CCCc1ncc(C[n+]2ccccc2C)c(N)n1`, the result was inactive.

On to `Nc1ccc(C(=O)NCC(=O)O)cc1`, for which the outcome was inactive. For `COc1cc(C)nc(-n2nc(C)cc2OC)n1`, the result was inactive.

For `CCOc1ccc(NC(C)=O)cc1`, the result was inactive. For `COc1ccc(C(=O)c2ccccc2)c(O)c1`, the result was inactive. Consider `Nc1ccc(S(=O)(=O)Nc2cnc3ccccc3n2)cc1`, for which the result was inactive. `CCc1cc(Cl)c(OC)c(C(=O)NC[C@@H]2CCCN2CC)c1O`: the result was inactive. Regarding `COc1cc(C(=O)NCc2ccc(OCCN(C)C)cc2)cc(OC)c1OC`, the result was inactive. Turning to `O=C(O)CCc1nc2ccccc2[nH]1`, the outcome was inactive. Consider `O=C1C(CCS(=O)c2ccccc2)C(=O)N(c2ccccc2)N1c1ccccc1` (stereo unspecified), for which the outcome was inactive. For `NS(=O)(=O)Cc1noc2ccccc12`, the outcome was inactive.

Values taken from PubChem BioAssay (NCATS).
